Reference: PubChem BioAssay (NCI)
Compounds without any hit were thinned out: in the full panel of roughly 83,000, 20% have a hit.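 Growth was measured after 48 h exposure to one concentration of compound in 96-well plates. Values under 10 count as active.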 Unmarked numbers belong to inactive results. Calls of active or inactive are those of the source.

Columns and labels:
Assay in all cases: NCI-60 one-dose screen, 48 h (100 = growth as untreated, 0 = no growth, -100 = all killed)
Conditions in all cases: 10 µM unless noted
[1] = system: SR leukemia
[2] = system: RPMI-8226 leukemia
[3] = system: OVCAR-8 ovarian
[4] = system: OVCAR-5 ovarian
[5] = system: OVCAR-4 ovarian
[6] = system: SK-OV-3 ovarian
[7] = system: IGROV1 ovarian
[8] = system: OVCAR-3 ovarian
[9] = system: HS 578T breast
[10] = system: NCI/ADR-RES ovarian
[11] = system: T-47D breast
[12] = system: BT-549 breast
[13] = system: MDA-MB-435 melanoma
[14] = system: SW-620 colon
[15] = system: MCF7 breast
[16] = system: HCT-116 colon
[17] = system: HCC-2998 colon
[18] = system: KM12 colon

Row | SMILES | growth [1] | growth [2] | growth [3] | growth [4] | growth [5] | growth [6] [%] | growth [7] | growth [8] | growth [9] | growth [10] | growth [11] | growth [12] | growth [13] | growth [14] | growth [15] | growth [16] | growth [17] | growth [18]
1 | CC1CCN(CCOc2ccc(CNc3ccc4nc(CCC5CCCCC5)[nH]c4c3)cc2)CC1 | 14.4% | -15.7% (active) | 43.1% | 59.9% | 50.4% | 80.4 | 43.1% | 66.3% | 27.5% | 51% | -32.8% (active) | 68.4% | -43.4% (active) | 13.9% | 5.38% (active) | 13.7% | -50.5% (active) | 44%
2 | COc1ccccc1N1CCCCC1 | 112% | 101% | 110% | 86.2% | 109% | 100 | 101% | 114% | 101% | 106% | 99.1% | 96% | 112% | 99.9% | 96.3% | 102% | 110% | 107%
3 | c1cc2c(ccc3[nH]c(-c4ccc5[nH]ncc5c4)c4c(c32)CCCC4)n1 | -7.05% (active) | 45.8% | 64.4% | 80.4% | 80.7% | 63.4 | 67.6% | 72.5% | 75.7% | 83.2% | 38.9% | 53.2% | 68.9% | 60.8% | 23.3% | 38% | 93.6% | 67.9%
4 | COc1ccc(-c2noc(C(=O)O)c2-c2cc(OC)c(OC)c(OC)c2)cc1 | 10.4% | 0.35% (active) | 30.4% | 87% | 76.7% | 23.5 | 47% | 9.65% (active) | 13.3% | 27.7% | 27.2% | 49.6% | -41.5% (active) | 22.4% | 18.9% | 19.4% | 58% | 27.9%
5 | Cc1cc(=O)oc2cc(OCc3nn4c(Nc5nc6ccccc6s5)c(-c5ccccc5)nc4s3)ccc12 | 94.7% | 82.6% | 80.4% | 97.5% | 61.4% | 92 | 89.2% | 95.3% | 78.1% | 84.6% | 88.1% | 92.6% | 88.8% | 85.3% | 84.1% | 85.4% | 98.5% | 89.6%
6 | CCOC(=O)C/C(=N\Nc1cc(=O)[nH]c2ccc(Br)cc12)C(=O)OCC | 40.8% | 83.2% | 98.6% | 99.6% | 96.6% | 105 | 82.6% | 100% | 92% | 93.4% | 105% | 96.6% | 101% | 90.4% | 91.9% | 99.7% | 96.9% | 96%
7 | C/C(Cc1ccc(Cl)cc1)=C(\c1ccc(O)cc1)c1ccc(Cl)cc1 | 80.5% | 72.5% | 104% | 92.5% | 89.3% | 112 | 96.8% | 103% | 99.6% | 100% | 82.1% | 98.1% | 93% | 95.4% | 102% | 71.6% | 91.9% | 88.6%
8 | Oc1c(Br)cc(Br)c2ccc(Cn3cc(-c4ccc(C(F)(F)F)cc4)nn3)nc12 | -22.9% (active) | -1.77% (active) | 59.5% | 89% | 54% | 110 | 79.6% | -7.84% (active) | 101% | 105% | 46.2% | 72.6% | 48.2% | -16.3% (active) | 27.9% | -0.0235% (active) | 117% | 104%
9 | COc1cc2nc3cc([N+](=O)[O-])ccc3c(NCCNCC(C)O)c2cc1OC (configuration not stated) | -17.9% (active) | -13% (active) | -8.18% (active) | 5.11% (active) | -32.4% (active) | 20.8 | -16.5% (active) | -35.9% (active) | -1.12% (active) | 75.1% | -7.36% (active) | -40.5% (active) | -87.6% (active) | -4.13% (active) | -13.3% (active) | -18.8% (active) | -47.8% (active) | -11.9% (active)
10 | O=C1/C=C/[C@@H](O)[C@@H]2C[C@@H](O)C[C@H]2/C=C/CCC[C@H](CCc2ccccc2)O1 | 9.67% (active) | 10.7% | 14.4% | 19.8% | 24.9% | 28.2 | 14.7% | -42.1% (active) | 47.8% | 5.65% (active) | 15.1% | 9.81% (active) | 5.95% (active) | -9.76% (active) | -3.62% (active) | -73.6% (active) | 15.9% | -50.5% (active)
11 | COc1c(C(=O)Nc2ccc(C)c(Br)c2)ccc2ccccc12 | 54.3% | 95.7% | 99.3% | 92.2% | 82.9% | 97.9 | 94.3% | 107% | 85.5% | 84.6% | 88.9% | 101% | 31.7% | 81.1% | 96% | 96.5% | 99.9% | 81.2%
12 | N#CC1=C(N)Oc2c(c(=O)[nH]c3ccc(Cl)cc23)C12C(=O)c1ccccc1C2=O | 101% | 96.2% | 102% | 96.1% | 93.1% | 101 | 100% | 93.4% | 83.3% | 102% | 98.2% | 89% | 92.6% | 86.5% | 96.4% | 95.7% | 109% | 90.7%
13 | CCCCNCCCCCNc1cc(OC)cc2cccnc12 | 71.1% | 76.9% | 99.3% | 91.4% | 60.1% | 95.2 | 118% | 107% | 99% | 95.9% | 79.4% | 91% | 102% | 100% | 84.6% | 85.9% | 95.4% | 114%
14 | CC1(C)COB(OCC(C)(C)COB2OCC(C)(C)CO2)OC1 | 102% | 118% | 100% | 108% | 113% | 109 | 105% | 110% | 108% | 109% | 104% | 105% | 110% | 110% | 107% | 101% | 104% | 103%
15 | CCOC(=O)c1cc(C)n(-c2ccc(C(=O)O)cc2)c1C | 75.5% | 104% | 87.6% | 76.7% | 94.6% | 92.8 | 107% | 115% | 90.8% | 89.6% | 102% | 76.1% | 107% | 64.4% | 67.1% | 67.5% | 133% | 95.3%
16 | COc1ccc(Nc2ncc(Br)c(NCCCNC(=O)c3cccs3)n2)cc1 | 31.5% | 27.3% | 32.7% | 60.6% | 57.7% | 49.2 | 21% | 26.6% | 30.9% | 46.5% | 46.2% | 45.6% | 59% | 24.7% | 42.9% | 26.2% | 80.6% | 20.6%
17 | O=C1c2c(c3c4ccccc4[nH]c3c3ccc4ccccc4c23)C(=O)N1CCN1CCNCC1 | -13.3% (active) | -35% (active) | 34.5% | 99.5% | 12.9% | 107 | 58.1% | -47.5% (active) | 94.7% | 25.9% | 55.8% | 93.5% | 80.9% | -54.9% (active) | 23% | -81.3% (active) | 73.7% | 36.3%
18 | CN(C)c1ccc(-c2c(C#N)c(N)nn2C(=O)c2ccc(NC(=O)c3ccccn3)cc2)cc1 | 98.6% | 95.5% | 98.3% | 95.7% | 105% | 108 | 79.1% | 102% | 93.9% | 96.4% | 101% | 97.8% | 98.2% | 92.8% | 92.5% | 90.8% | 95.2% | 88%
19 | Cc1cc(N2CCN(CCNc3ccnc4cc(Cl)ccc34)CC2)nc(N2CCOCC2)n1 | 3.62% (active) | 35.3% | 74.1% | 92.9% | 53.8% | 85.2 | 66% | 73.1% | 85.8% | 66.1% | 55.9% | 74.2% | 80.1% | 79.4% | 53.3% | 38.5% | 37.4% | 76.6%
